# Assay results from PubChem BioAssay AID1259349 (Broad Institute, 2017).
# The whole screen tested about 17,000 compounds, of which about 1,100 (6.5%) were called active. The sample as a whole holds a higher share of actives than the screen did. A number with no mark means an inactive call.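 Rule for the calls: active = z-score of -3 or lower, meaning strong loss of probe binding signal; inactive = the rest.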
# Molecular target: Insulin-degrading enzyme (Homo sapiens) (UniProt P14735)
# Experiment: exo-site inhibitors of human IDE, primary screen, biochemical, fluorescence anisotropy, probe displacement (AID 1259349);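 note: His-tagged human IDE residues 42-1019 made in E. coli with 30 nM FL-6b probe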
# Conditions: purified IDE, FL-6b probe fluorescence polarization; at 20 µM; hits give low values
# Chain of Insulin-degrading enzyme (Homo sapiens) (P14735 42-1019 limits assumed): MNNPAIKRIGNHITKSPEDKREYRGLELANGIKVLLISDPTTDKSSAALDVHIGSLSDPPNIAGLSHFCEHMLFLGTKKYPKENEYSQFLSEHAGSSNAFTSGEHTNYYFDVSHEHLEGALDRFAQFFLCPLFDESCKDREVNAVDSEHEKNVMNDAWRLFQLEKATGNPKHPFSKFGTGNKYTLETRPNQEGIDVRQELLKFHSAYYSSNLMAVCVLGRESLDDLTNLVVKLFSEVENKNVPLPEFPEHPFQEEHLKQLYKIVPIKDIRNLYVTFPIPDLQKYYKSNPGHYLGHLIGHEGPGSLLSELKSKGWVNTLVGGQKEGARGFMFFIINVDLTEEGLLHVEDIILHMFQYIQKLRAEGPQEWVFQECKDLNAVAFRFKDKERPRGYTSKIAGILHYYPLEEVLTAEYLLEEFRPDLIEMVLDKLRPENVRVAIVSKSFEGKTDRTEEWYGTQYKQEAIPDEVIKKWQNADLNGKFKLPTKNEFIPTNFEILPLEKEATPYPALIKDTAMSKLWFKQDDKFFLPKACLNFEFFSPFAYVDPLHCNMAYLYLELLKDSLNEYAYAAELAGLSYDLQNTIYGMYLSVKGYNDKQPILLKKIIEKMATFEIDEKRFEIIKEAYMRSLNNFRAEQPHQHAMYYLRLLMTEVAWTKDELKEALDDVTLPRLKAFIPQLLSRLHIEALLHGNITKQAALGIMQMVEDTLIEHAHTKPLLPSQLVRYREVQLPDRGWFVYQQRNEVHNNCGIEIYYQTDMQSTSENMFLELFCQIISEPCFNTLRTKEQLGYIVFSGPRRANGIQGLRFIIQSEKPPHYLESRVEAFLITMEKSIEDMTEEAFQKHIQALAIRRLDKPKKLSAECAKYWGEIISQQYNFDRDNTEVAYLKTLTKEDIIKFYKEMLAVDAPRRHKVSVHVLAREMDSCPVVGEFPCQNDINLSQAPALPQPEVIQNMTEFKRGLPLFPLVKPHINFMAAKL
row,SMILES,z-score
1,CCNC(=O)c1cc2c(c(-c3cccc(-c4cncnc4)c3)n1)[C@H](CCO)N(C(C)=O)C2,-0.344
2,COc1ccccc1NC(=O)N1CC(=O)N2[C@H](CO)[C@H](c3ccc(C#Cc4ccccc4)cc3)[C@H]2C1,-2.66
3,O=C(c1ccc(F)cc1)N1CCCCN2[C@@H](CO)[C@H](c3ccc(-c4ccccc4)cc3)[C@@H]2C1,-0.452
4,COc1ccc2c3c([nH]c2c1)[C@H](CO)N(C(C)=O)CC31CN(S(=O)(=O)c2cccs2)C1,0.716
5,N#C[C@@H]1[C@@H](c2ccc(/C=C/c3ccccc3)cc2)[C@@H](CO)N1C(=O)C1CC1,-0.906
6,O=C1CN(S(=O)(=O)Cc2ccccc2)C[C@@H]2[C@@H](c3ccc(C#Cc4ccccc4)cc3)[C@@H](CO)N12,-0.431
7,CCCNC(=O)N1CC(=O)N2[C@H](C1)[C@@H](c1ccc(C#Cc3ccccc3)cc1)[C@@H]2CO,-4.24 (active)
8,O=C(c1cccnc1)N1CC(=O)N2[C@H](C1)[C@H](c1ccc(-c3ccccc3F)cc1)[C@@H]2CO,-1.28
9,CCC(=O)N(C)C[C@H]1[C@H](c2ccc(C3=CCCCC3)cc2)[C@@H](CO)N1C(C)=O,3.35
10,Cc1ccccc1-c1ccc([C@H]2[C@@H](CO)N3C(=O)CN(C(=O)c4ccncc4)C[C@H]23)cc1,-10 (active)
11,OC[C@H]1[C@@H](c2ccc(-c3ccccc3F)cc2)[C@@H]2CN(Cc3ccncc3)CCCCN12,-0.42
12,O=C(C1CCCC1)N1CC(=O)N2[C@H](CO)[C@H](c3ccc(Br)cc3)[C@H]2C1,3.78
13,COCCN(C[C@H]1[C@H](c2ccccc2)[C@@H](CO)N1C(C)=O)C(=O)c1cccnc1,-0.97
14,Cc1cccc(-c2ccc([C@@H]3[C@H](CO)N4CCCCN(C(=O)c5ccc6c(c5)OCO6)C[C@@H]34)cc2)c1,-4.42 (active)
15,O=S(=O)(c1ccccc1)N1C[C@@H]2[C@H](c3ccccc31)[C@H](CO)N2Cc1ccccn1,2.16
16,O=C(C1CCCCC1)N1CC(=O)N2[C@H](CO)[C@H](c3ccc(-c4ccccc4F)cc3)[C@H]2C1,-2.1
17,COCC(=O)N1CC(=O)N2[C@H](CO)[C@@H](c3ccc(-c4ccccc4F)cc3)[C@H]2C1,-0.201
18,Cc1ccc(-c2ccc([C@H]3[C@H](CO)N4CCCCN(Cc5cncnc5)C[C@@H]34)cc2)cc1,3.25
19,COc1ccc2c3c([nH]c2c1)[C@H](CO)N(Cc1nccs1)CC31CCN(Cc2cccnc2)CC1,-0.878
20,O=C(C[C@@H]1C=C[C@@H](NC(=O)c2ccc3c(c2)OCO3)[C@H](CO)O1)NC1Cc2ccccc2C1,0.748
21,CN(C)C(=O)c1ccc(-c2ccc(C3[C@@H]4CN(C(=O)Nc5ccccc5)C[C@H]3N4)cc2)cc1 (some centres not stated),0.753

row,SMILES,z-score
1,COc1ccc(-c2ccc([C@@H]3[C@@H](CO)N4CCCCN(C(=O)NC(C)C)C[C@H]34)cc2)cc1,-4.12 (active)
2,COc1ccccc1C#Cc1ccc([C@H]2[C@H](CO)N3CCCCN(C(=O)C4CCC4)C[C@@H]23)cc1,-12.3 (active)
3,COc1cccc(-c2ccc([C@H]3[C@H]4CN(C(=O)NC(C)C)CC(=O)N4[C@H]3CO)cc2)c1,-10.1 (active)
4,COc1cccc(-c2ccc([C@@H]3[C@@H](CO)N4C(=O)CN(C(=O)C5CCCCC5)C[C@H]34)cc2)c1,-3.69 (active)
5,CO[C@H](CN(C)C(=O)c1cnccn1)[C@@H](C)CN([C@@H](C)CO)S(=O)(=O)c1ccccc1,1.89
6,COc1cccc(C(=O)Nc2ccc3c(c2)C(=O)N(C)[C@H]2CC[C@H](CC(=O)N[C@@H](C)c4ccccc4)O[C@H]2CO3)c1,-1.12
7,CCC(=O)N1[C@@H](CO)[C@@H]2c3ccccc3N(C(=O)c3cnccn3)C[C@@H]21,1.18
8,COc1ccc(-c2ccc([C@H]3[C@H]4CN(C(=O)c5ccc6c(c5)OCO6)CCCCN4[C@H]3CO)cc2)cc1,0.126
9,COCC(=O)N1CCCCN2[C@H](CO)[C@@H](c3ccc(-c4ccc(OC)cc4)cc3)[C@@H]2C1,-2.67
10,N#Cc1cccc(-c2ccc(C3[C@H]4CNC[C@@H]3N4Cc3cncnc3)cc2)c1 (some centres not stated),1.3
11,O=C1CNC[C@H]2[C@@H](c3ccc(C4=CCCC4)cc3)[C@@H](CO)N12,1.84
12,CCCNC(=O)C[C@@H]1CC[C@H]2[C@@H](COC[C@H](O)CN2C(=O)Nc2ccc(Cl)c(Cl)c2)O1,-0.531
13,COc1ccc(-c2ccc3c(c2)[C@@H]2[C@@H](CCN2C(=O)c2cccc(F)c2)[C@H](CO)N3)cc1,1.25
14,O=C(CN1CCOCC1)N1CC(=O)N2[C@H](C1)[C@H](c1ccc(/C=C/c3ccccc3)cc1)[C@@H]2CO,-5.55 (active)
15,COc1ccc2c3c(n(C)c2c1)[C@@H](CO)N(CC1CC1)CC31CCN(C(=O)c2cccc(F)c2)CC1,0.882
16,CC(C)(O)C#Cc1ccc([C@H]2[C@H]3CN(C(=O)c4ccncc4)CCCCN3[C@H]2CO)cc1,0.748
17,O=C(c1cccc(F)c1)N1CCCCN2[C@H](CO)[C@@H](c3ccc(-c4cncnc4)cc3)[C@H]2C1,1.13
18,N#C[C@H]1[C@H](c2ccc(-c3ccccc3)cc2)[C@@H](CO)N1C(=O)Cc1ccccc1,1.03
19,O=C(C1CC1)N1CC(=O)N2[C@H](CO)[C@@H](c3ccc(-c4ccccc4F)cc3)[C@@H]2C1,-6.21 (active)
20,CS(=O)(=O)N1CCCCN2[C@@H](CO)[C@@H](c3ccc(Br)cc3)[C@@H]2C1,-1.86
21,CCC(=O)N1CCCCN2[C@H](C1)[C@@H](c1ccc(/C=C/c3ccccc3)cc1)[C@@H]2CO,-7.21 (active)
